Measured values from PMC7819943, “Rice protein-binding microarrays: a tool to detect cis-acting elements near promoter regions in rice”.
The full ranking holds about 35,000 sequences; the median of “fluorescence intensity (a.u.)” is about 10,000, and the highest 2% start at about 52,000. Shown is part of a subset that was picked to be rich in the highest values.

Molecular target: T1, OsWOX13 (Oryza sativa, UniProt Q5QMM3 1-267)
T1 sequence: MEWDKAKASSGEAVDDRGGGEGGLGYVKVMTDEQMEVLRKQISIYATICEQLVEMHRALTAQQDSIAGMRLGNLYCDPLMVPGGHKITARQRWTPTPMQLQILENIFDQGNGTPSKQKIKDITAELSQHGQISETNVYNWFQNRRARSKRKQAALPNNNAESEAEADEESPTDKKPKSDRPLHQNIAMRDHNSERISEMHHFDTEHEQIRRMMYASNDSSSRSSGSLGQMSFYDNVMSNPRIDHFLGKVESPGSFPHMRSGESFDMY
Assay: protein-binding microarray (RPBM); PBS, 2% BSA, 51.3 ng/ul salmon testes DNA, 50 uM zinc acetate, 200 nM TF, 25 C, 1 h; high values mean tight binding
Settings: protein: recombinant; tags: N-terminal polyhistidine and DsRed monomer fusion (pET32a); label: CyDye5-dUTP incorporated in the synthesized complementary strand; 3' TTTTT single-stranded linker to array surface; dsDNA, one strand shown
Summary of the method: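 Per-feature fluorescence intensity (arbitrary units), read on an Axon 4000B scanner, is the binding signal. Transcription factors carrying an N-terminal polyhistidine tag and DsRed fusion were expressed in E. coli BL21-CodonPlus and purified on Ni–NTA. A custom Agilent array, made double-stranded by primer extension with Cy5-dUTP and blocked with 2% BSA, was incubated with 200 nM protein in PBS, 2% BSA, salmon testes DNA and 50 µM zinc acetate at 25 °C for 1 h and then washed.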

Sequence | binding signal
ATGCCATCCAATCAAGCCACGACGATCCACAGCCATAGTGCGGAGTCACCTAGTGCAG | 11500 fluorescence intensity (a.u.)
TATTGATTAAATTTAATTTATAGATAGACTAATATTTTACCGGAGTCACCTAGTGCAG | 29800 fluorescence intensity (a.u.)
GATCTAATTTGAAATGTGATAAATTGTTTTCAATAAATGGCGGAGTCACCTAGTGCAG | 27700 fluorescence intensity (a.u.)
ATGATTAATACTTAATTAATTATGTGCGCTCATGGATCACCGGAGTCACCTAGTGCAG | 56400 fluorescence intensity (a.u.)
CCTTAATTAACTAACATTCAGTCAGTTAGTCACCGGATAGCGGAGTCACCTAGTGCAG | 52600 fluorescence intensity (a.u.)
ACTCCACACACTGATCAACACTAATCAGCATGTACATTTGCGGAGTCACCTAGTGCAG | 4090 fluorescence intensity (a.u.)
CCATTAATTATGTTGGACATAATTAAGAGAATTTGCTAAACGGAGTCACCTAGTGCAG | 52300 fluorescence intensity (a.u.)
TAATAAATTTGACTAGTTATTCAACTTTGACATAAAATCCCGGAGTCACCTAGTGCAG | 11500 fluorescence intensity (a.u.)
CAAAAGAACAATTATTGATCAACTAATGTACACGTCCCAGCGGAGTCACCTAGTGCAG | 13900 fluorescence intensity (a.u.)
TCGAACAGGCCCTTAATTATCTGAGCTATCCTGCATGCTTCGGAGTCACCTAGTGCAG | 8320 fluorescence intensity (a.u.)
GTAGGATTGGATGGATATAGGAGCCTGCCTTGCCTTCCTCCGGAGTCACCTAGTGCAG | 6030 fluorescence intensity (a.u.)
GATTAATTAATTATTATCCATTGTACACTTCGAAAATTGGCGGAGTCACCTAGTGCAG | 60500 fluorescence intensity (a.u.)
TTTTGATTGCACCTTGCTTCTCGTATACACCCTCACCTATCGGAGTCACCTAGTGCAG | 22200 fluorescence intensity (a.u.)
ACAAAACCAACTAATTAGGCAGGCAGCCATTTACCTCCATCGGAGTCACCTAGTGCAG | 5480 fluorescence intensity (a.u.)
TCGTGATGACAGTTTACTCTTTAAATGAGAGTAATTAACTCGGAGTCACCTAGTGCAG | 17400 fluorescence intensity (a.u.)
AGTAATTTAAACACGAAAACATTTCTTATTGACAAGAATACGGAGTCACCTAGTGCAG | 4230 fluorescence intensity (a.u.)
ACGGATTAATTAGGCTTAATAAATTTGCCTCGCGGTTTCTCGGAGTCACCTAGTGCAG | 39200 fluorescence intensity (a.u.)
CCCTTACTGATTGGACGGTCCCGCGCATAAGCATGCGCACCGGAGTCACCTAGTGCAG | 27800 fluorescence intensity (a.u.)
CTTAATTAATATAATCGGCAGGAGCTCACTGTTTGTTAACCGGAGTCACCTAGTGCAG | 52800 fluorescence intensity (a.u.)
TCTCATCAATTGAATGGATATTATATTTTAATGTGTTCAGCGGAGTCACCTAGTGCAG | 8660 fluorescence intensity (a.u.)
GGTAATTTGTCCGGTATTGAAAGTTTAGGGTGAGCAATGTCGGAGTCACCTAGTGCAG | 22900 fluorescence intensity (a.u.)
AATTTTGATAGGGTAGAATTGAAAATGTTTATTTGGATTGCGGAGTCACCTAGTGCAG | 10500 fluorescence intensity (a.u.)

Sequence | binding signal
TAAATTGATCAAATTGCCATTTGGAGTGCAGTGACGGGCTCGGAGTCACCTAGTGCAG | 54900 fluorescence intensity (a.u.)
GTAAATTGGCATTGGTTTGATTTATGTTTGCAATGCAGCGCGGAGTCACCTAGTGCAG | 58200 fluorescence intensity (a.u.)
TTTTCTTTCTTGATTGGGAAGGAAATTGGTGGTTAATCTCCGGAGTCACCTAGTGCAG | 23700 fluorescence intensity (a.u.)
TCTACTAATTTAAAGTTGCAGTGTTCCTCCTCCCTCCTACCGGAGTCACCTAGTGCAG | 10700 fluorescence intensity (a.u.)
ACTGCTGCCGATTGACTGCTACGAGTAGCTCGCACCTGGCCGGAGTCACCTAGTGCAG | 7450 fluorescence intensity (a.u.)
TTAAGATAGAGGAAACATTGATTGTATGCATGCTATATATCGGAGTCACCTAGTGCAG | 3750 fluorescence intensity (a.u.)
CCTAATTGCACCATGATTTGATAATGTTGTGCTACAGTAACGGAGTCACCTAGTGCAG | 42600 fluorescence intensity (a.u.)
ATACTTAATTAATGATACGATAATTGAATTTATTCTCTCCCGGAGTCACCTAGTGCAG | 49900 fluorescence intensity (a.u.)
ATCGTGATTGATGGCATTGGTATAGATTTCGAGCATTGGCCGGAGTCACCTAGTGCAG | 63900 fluorescence intensity (a.u.)
AATAACTAATTGTACATATTACGACTAATTTGCGAGATGACGGAGTCACCTAGTGCAG | 35000 fluorescence intensity (a.u.)
ACTGATGAAATATCAAAGTGATTGTCAGACAAAGCGCCATCGGAGTCACCTAGTGCAG | 25800 fluorescence intensity (a.u.)
CTTTGATTACATCAAGCCACTGAATTATCAGTTATAATCTCGGAGTCACCTAGTGCAG | 23100 fluorescence intensity (a.u.)
AGTTAGTGATTATATGATTAATCTATGGTCCAAATTATCTCGGAGTCACCTAGTGCAG | 23900 fluorescence intensity (a.u.)
GATGGACCAATTTGATTGTTGTTGGATTCTACGATGCATGCGGAGTCACCTAGTGCAG | 9950 fluorescence intensity (a.u.)
ATAAAATGTAAATTATGCTTAAAATGCTTTTAGTGATAAACGGAGTCACCTAGTGCAG | 4750 fluorescence intensity (a.u.)
GATGGTCTATTAGTCCGTGATTAATTAAGTATTAGCTATTCGGAGTCACCTAGTGCAG | 8910 fluorescence intensity (a.u.)
ACTAGTATTAAATTGACTATAAATGATTTGGAGTTAGTAGCGGAGTCACCTAGTGCAG | 26300 fluorescence intensity (a.u.)
ATGACAGCAATTCCGATATCTAATAAGATTGAAAATATTGCGGAGTCACCTAGTGCAG | 14800 fluorescence intensity (a.u.)
TTAACAATTGAAAGATCATCTCATTGGTTAATTTATTTGGCGGAGTCACCTAGTGCAG | 6220 fluorescence intensity (a.u.)
TGTATTCATCATCTAAATTATTGTTCATAAACCTATAGGCCGGAGTCACCTAGTGCAG | 3420 fluorescence intensity (a.u.)
CATTAATTAGATTGAGACAGTACTGAGATGATTGCCGCCCCGGAGTCACCTAGTGCAG | 65200 fluorescence intensity (a.u.)
